Measurements reported in PubChem BioAssay AID1159580 (chemical genetic matrix, 2015).
Where “and” joins values, the source holds several entries; their conditions need not be identical. Equal values may be shown once. About 2,000 (36%) of roughly 5,500 compounds were called active. Roughly 18% stayed inconclusive and do not appear here. No stated cut-off is given here; in the data, active means normalized growth mostly below about 0.91 (no sharp cut-off); inconclusive means no clear call, values can overlap the other calls; inactive means mostly above about 0.92. Some of the results follow.

Assay: chemical genetic growth profiling, strain panel (AID 1159580);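 further: tested at 20 µM; growth read once vehicle control cultures reached saturation at 30 °C; 1 = growth at the plate median or of vehicle wells; lower values mean less growth of the strain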
Conditions: S. cerevisiae deletion strains, growth OD

Measured: normalized growth

NC(=O)c1cc([N+](=O)[O-])cc([N+](=O)[O-])c1
active: locus YDR137W, strain rgp1, hits give low values 1.25 [resistant] | locus YDR195W, strain ref2 0.78 | locus YDR392W, strain spt3, hits give low values 0.633 | locus YER155C, strain BEM2 (second series), hits give low values 0.788
inactive: locus YAL021C, strain ccr4, hits give low values 1.03 | locus YAL026C, strain drs2, hits give low values 0.962 | locus YAL030W, strain snc1, hits give low values 1.01 | locus YBL061C, strain skt5, hits give low values 1.02 | locus YBR009C, strain hhf1, hits give low values 0.972 | locus YBR021W, strain FUR4, hits give low values 0.99 | locus YBR023C, strain chs3, hits give low values 1.02 | locus YBR171W, strain sec66, hits give low values 1.04 | locus YBR229C, strain ROT2, hits give low values 1.02 | locus YBR231C, strain swc5, hits give low values 0.991 | locus YBR279W, strain paf1, hits give low values 1.03 | locus YCL011C, strain gbp2, hits give low values 1.02 | locus YCL016C, strain dcc1, hits give low values 1.05 | locus YCL029C, strain bik1, hits give low values 0.983 | locus YCL061C, strain MRC1, hits give low values 1.01 | locus YCL069W, strain vba3, hits give low values 1.02 | locus YCR088W, strain abp1, hits give low values 1.02 | locus YDL005C, strain med2, hits give low values 1.03 | locus YDL035C, strain GPR1, hits give low values 0.992 | locus YDL040C, strain nat1, hits give low values 1.01 | locus YDL074C, strain BRE1, hits give low values 0.986 | locus YDL101C, strain DUN1, hits give low values 0.989 | locus YDL134C, strain PPH21, hits give low values 1.01 | locus YDL185W, strain tfp1, hits give low values 0.974 | locus YDL192W, strain arf1, hits give low values 0.986 | locus YDR001C, strain nth1, hits give low values 1.01 | locus YDR069C, strain doa4, hits give low values 0.979 | locus YDR101C, strain arx1, hits give low values 0.982 | locus YDR159W, strain sac3, hits give low values 1.04 | locus YDR162C, strain NBP2, hits give low values 0.992 | locus YDR297W, strain sur2, hits give low values 1 | locus YDR318W, strain mcm21, hits give low values 0.974 | locus YDR334W, strain swr1, hits give low values 1.03 | locus YDR335W, strain msn5, hits give low values 1.02 | locus YDR388W, hits give low values 0.996 | locus YDR502C, strain sam2, hits give low values 0.983 | locus YEL003W, strain gim4, hits give low values 0.961 | locus YEL037C, strain rad23, hits give low values 1.01 | locus YEL061C, strain CIN8 (second series), hits give low values 1.02 | locus YEL061C, strain CIN8, hits give low values 1.01 | locus YER015W, strain faa2, hits give low values 1.02 | locus YER016W, strain bim1, hits give low values 0.999 | locus YER110C, hits give low values 0.979 | locus YER111C, strain swi4, hits give low values 1.04 | locus YER155C, strain BEM2, hits give low values 1.01 | locus YER167W, strain BCK2, hits give low values 1.02 | locus YFR010W, strain ubp6, hits give low values 0.995 | locus YGL078C, strain dbp3, hits give low values 0.995 | locus YGL086W, strain mad1, hits give low values 0.968 | locus YGL167C, strain pmr1, hits give low values 1.02 | locus YGL173C, strain kem1, hits give low values 1.01 | locus YGL227W, strain vid30, hits give low values 1.02 | locus YGL240W, strain doc1, hits give low values 0.969 | locus YGL248W, strain PDE1, hits give low values 1.02 | locus YGL253W, strain hxk2, hits give low values 0.994 | locus YGR078C, strain PAC10, hits give low values 1 | locus YGR135W, strain pre9, hits give low values 0.978 | locus YGR252W, strain gcn5, hits give low values 0.906 | locus YHR013C, strain ard1, hits give low values 1.09 | locus YHR027C, strain rpn1, hits give low values 0.997 | locus YHR030C, strain SLT2, hits give low values 1.02 and 0.959 | locus YHR079C, strain IRE1 (second series), hits give low values 0.996 | locus YHR079C, strain IRE1, hits give low values 0.955 | locus YHR094C, strain hxt1, hits give low values 0.954 | locus YHR129C, strain ARP1, hits give low values 1.02 | locus YHR142W, strain chs7, hits give low values 1.01 | locus YHR200W, strain rpn10, hits give low values 0.997 | locus YIL066C, strain RNR3, hits give low values 1.01 | locus YIL073C, strain SPO22, hits give low values 0.993 | locus YIL125W, strain kgd1, hits give low values 1 | locus YIR030C, strain dcg1, hits give low values 1 | locus YJL092W, strain hpr5, hits give low values 1.02 | locus YJL095W, strain BCK1 (second series), hits give low values 1.01 | locus YJL095W, strain BCK1, hits give low values 0.994 and 0.966 | locus YJL115W, strain asf1, hits give low values 1.02 | locus YJL129C, strain trk1, hits give low values 1.1 | locus YJL134W, strain LCB3, hits give low values 1.01 | locus YJL154C, strain vps35, hits give low values 1.03 | locus YJL164C, strain tpk1, hits give low values 0.977 | locus YJL166W, strain qcr8, hits give low values 1 | locus YJL168C, strain set2, hits give low values 0.997 | locus YJL187C, strain SWE1 (second series), hits give low values 1.01 | locus YJL187C, strain SWE1, hits give low values 1.03 | locus YJR043C, strain POL32, hits give low values 0.967 | locus YJR066W, strain TOR1, hits give low values 0.918
